Among the test systems are HCT-15 colon; HT29 colon; SNB-75 CNS; SNB-19 CNS; U251 CNS; SK-MEL-5 melanoma; UACC-62 melanoma; LOX IMVI melanoma; SK-MEL-28 melanoma; SK-MEL-2 melanoma; EKVX NSCLC; SN12C renal; UO-31 renal; TK-10 renal; ACHN renal; CAKI-1 renal; A498 renal; CCRF-CEM leukemia; MOLT-4 leukemia; PC-3 prostate.
Holding throughout (assay): NCI-60 one-dose screen, 48 h (100 = growth as untreated, 0 = no growth, -100 = all killed)
Holding throughout (details): 10 µM unless noted

This note sets out measurements from PubChem BioAssay (NCI).

About 83,000 compounds went through this panel and 20% of them were active in at least one assay; those are over-represented in the sample as a whole.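 Compound tested at a single concentration for 48 hours in 96-well plates; a percent growth value below 10 was scored as active.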 A number with no mark means an inactive call. Calls of active or inactive are those of the source.

Turning to `Nc1ncc(-c2ccc3ncnc(Nc4cccc(Cl)c4F)c3c2)cn1`, the growth in the test on HCT-15 colon is 56.4%; in the test on HT29 colon, 78.9%; with SNB-75 CNS, 53.2%; with SNB-19 CNS it was 59.4%; with U251 CNS, 67.9%; in the test with SK-MEL-5 melanoma, 63.6%. For the same compound, the growth in the test on UACC-62 melanoma is 38.9%; in the test with LOX IMVI melanoma, 77.4%; in the test on SK-MEL-28 melanoma, 65.2%; in the test with SK-MEL-2 melanoma it was 95.3%; with EKVX NSCLC, 11.7%; with SN12C renal it was 50.9%. The growth in the test on UO-31 renal was 34.6%; in the test with TK-10 renal, -2.85% (active); in the test with ACHN renal, 25.3%; in the test with CAKI-1 renal it was 38%; in the test with A498 renal it was -10.7% (active); in the test on CCRF-CEM leukemia, 65.6%. Besides, in the test with MOLT-4 leukemia, the growth is 72.3%.

With `O=C1C(c2ccccc2)=C(N2CCc3ccccc32)OC1(Cl)Cl`, the growth in the test with HCT-15 colon is 21.1%; in the test with HT29 colon, 37.4%; in the test on SNB-75 CNS, 74.3%; in the test on SNB-19 CNS, 84.9%; in the test with U251 CNS, 85.8%; in the test with SK-MEL-5 melanoma it was 99.8%. For the same compound, the growth was 81.4% in the test with UACC-62 melanoma; 56.7% in the test on LOX IMVI melanoma; 31.8% in the test on SK-MEL-28 melanoma; 92.2% in the test with SK-MEL-2 melanoma; 76.3% in the test with EKVX NSCLC; 77.5% with SN12C renal. The growth in the test with UO-31 renal is -23.6% (active); in the test with TK-10 renal, 27.6%; in the test on ACHN renal, -63.8% (active); with CAKI-1 renal, 4.78% (active); in the test on A498 renal, 69.2%; with CCRF-CEM leukemia, -17.8% (active). The growth in the test with MOLT-4 leukemia is 0.0776% (active).

In the case of `COc1ccccc1NCc1cccn1Cc1ccc(F)cc1`, the growth with HCT-15 colon is 98.3%; in the test with HT29 colon, 102%; in the test with SNB-75 CNS, 104%; in the test on SNB-19 CNS it was 96%; in the test with U251 CNS, 98.8%; in the test on SK-MEL-5 melanoma, 97.4%. Besides, the growth is 89.8% in the test with UACC-62 melanoma; 97% in the test with LOX IMVI melanoma; 97.4% in the test on SK-MEL-28 melanoma; 106% in the test with SK-MEL-2 melanoma; 97.5% in the test with SN12C renal; 75.6% in the test with UO-31 renal. Also, the growth with TK-10 renal was 91.3%; in the test on ACHN renal it was 93.3%; with CAKI-1 renal it was 94%; in the test with A498 renal, 85.9%; in the test on CCRF-CEM leukemia, 91.8%; in the test on MOLT-4 leukemia, 94%.

As to `O=C(CCC(=O)N1CCOCC1)OCCCCCCSc1ccc([N+](=O)[O-])c2nonc12`, the growth was -67.4% (active) with HCT-15 colon; -34.2% (active) in the test on HT29 colon; 36.4% in the test with SNB-75 CNS; 25.1% with SNB-19 CNS; -29.8% (active) in the test with U251 CNS; 27.9% with SK-MEL-5 melanoma. Moreover, the growth with UACC-62 melanoma was -64.6% (active); in the test on LOX IMVI melanoma, -82.2% (active); in the test with SK-MEL-28 melanoma, -36.9% (active); with SK-MEL-2 melanoma, -40.6% (active); in the test on EKVX NSCLC, 1.52% (active); with UO-31 renal, -84.2% (active). In addition, the growth in the test with TK-10 renal was 13.4%; in the test on ACHN renal, -97.7% (active); with CAKI-1 renal it was -31.2% (active); in the test on A498 renal it was 12.8%; in the test on CCRF-CEM leukemia it was -5.49% (active); in the test on MOLT-4 leukemia, -2.71% (active).

Take `C=C(C)[C@@H]1CC[C@]2(COC)CC[C@]3(C)[C@H](CC[C@@H]4[C@@]5(C)CCCNC(C)(C)[C@@H]5CC[C@]43C)[C@@H]12`: the growth with HCT-15 colon is 2.81% (active); with HT29 colon, 13.7%; in the test with SNB-75 CNS, 76.3%; in the test on SNB-19 CNS, 66.5%; in the test on PC-3 prostate, 39.5%; with SK-MEL-5 melanoma, 48.1%. Also, the growth in the test on UACC-62 melanoma was 75.2%; in the test with LOX IMVI melanoma, -90.8% (active); in the test with SK-MEL-28 melanoma, -61.2% (active); in the test with SK-MEL-2 melanoma, 84.6%; in the test with EKVX NSCLC it was 53.9%; in the test with SN12C renal, 73.6%. Besides, the growth in the test with UO-31 renal is 60.8%; in the test with TK-10 renal, 79.6%; with ACHN renal, 67%; in the test on CAKI-1 renal it was 19%; in the test with A498 renal, 62.3%; in the test on CCRF-CEM leukemia, -10.1% (active). The growth in the test with MOLT-4 leukemia is -32.3% (active).

Regarding `COc1cc(OC)c(S(N)(=O)=O)cc1C(=O)/C=C/c1ccc(Cl)cc1`, the growth with HCT-15 colon was -41.6% (active); with HT29 colon, 6.08% (active); with SNB-75 CNS it was 27.1%; with SNB-19 CNS, 15.8%; in the test with U251 CNS, 3.73% (active); in the test on SK-MEL-5 melanoma, 5.34% (active). Further, the growth in the test with UACC-62 melanoma was 18.6%; with LOX IMVI melanoma, -50.4% (active); in the test on SK-MEL-28 melanoma it was 30.5%; with EKVX NSCLC, 29.8%; with SN12C renal it was 16%; in the test with UO-31 renal it was 7.22% (active). Besides, the growth in the test on TK-10 renal was -5.25% (active); in the test with ACHN renal it was 11.6%; in the test on CAKI-1 renal it was 21.5%; in the test on CCRF-CEM leukemia it was 1.6% (active); in the test on MOLT-4 leukemia, 3.62% (active).

Take `CC(=O)c1cc(C(=O)N2c3ccccc3Sc3ccccc32)n2ccc3ccccc3c12`: the growth is 29.2% with HCT-15 colon; 14.8% with HT29 colon; 34.6% in the test on SNB-75 CNS; 49.1% in the test on SNB-19 CNS; 37.8% in the test with U251 CNS; 37.3% in the test with SK-MEL-5 melanoma. For the same compound, the growth in the test on UACC-62 melanoma is 21.4%; with LOX IMVI melanoma, 41.4%; in the test on SK-MEL-28 melanoma, 62.7%; with SK-MEL-2 melanoma it was -77.5% (active); in the test on EKVX NSCLC, 61.3%; with SN12C renal it was 67.6%. Also, the growth is 42.8% in the test on UO-31 renal; 98.4% in the test on TK-10 renal; 42.5% with ACHN renal; 39.8% in the test on CAKI-1 renal; 12.9% in the test with A498 renal; 28% in the test with CCRF-CEM leukemia. Besides, the growth in the test on MOLT-4 leukemia is 49.1%.

In the case of `NS(=O)(=O)c1ccc(-n2cc(CN3CCNCC3)nn2)cc1`, the growth was 104% with HCT-15 colon; 109% with HT29 colon; 92.1% in the test with SNB-75 CNS; 102% in the test with SNB-19 CNS; 105% in the test on U251 CNS; 100% in the test with SK-MEL-5 melanoma. Besides, the growth was 99% in the test on UACC-62 melanoma; 107% with LOX IMVI melanoma; 111% in the test with SK-MEL-28 melanoma; 110% with SK-MEL-2 melanoma; 104% in the test on EKVX NSCLC; 110% with SN12C renal. Further, the growth in the test on UO-31 renal was 92.9%; in the test on TK-10 renal, 100%; with ACHN renal, 109%; in the test with CAKI-1 renal it was 95.9%; with A498 renal, 107%; with CCRF-CEM leukemia, 109%. For the same compound, the growth in the test with MOLT-4 leukemia was 103%.
